Each structure is given as a SMILES string. Activity calls are given as the source filed them. Unless noted, the rule behind the calls is not given here.

In PubChem BioAssay one finds z-score and composite z-score data, which are given here for five compounds.

A short description of test [1]: compound effects on lung adenocarcinoma cell viability – A549, calcein-AM fluorescence, 48 h, basal, profiling panel (AID 1162). Note: test concentration not given here. Particulars: higher = more signal.
Test [2] is described as follows: compound effects on differentiated 3T3-L1 adipocyte viability – cell-based, 3T3-L1 adipocytes, calcein-AM fluorescence, 48 h, basal, profiling panel (AID 1163). Note: test concentration not given here. Particulars: 3T3-L1 adipocytes viability, higher = more signal.
Test [3] in a line: compound effects on hepatocellular carcinoma cell viability – HepG2, calcein-AM fluorescence, 48 h, basal, profiling panel (AID 1164). Note: test concentration not given here. Particulars: higher = more signal.
Test [4] is described as follows: compound effects on multiple myeloma cell viability – MM1S, calcein-AM fluorescence, 48 h, basal, profiling panel (AID 1165).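 Note: viability of MM1S multiple myeloma cells under basal unstimulated conditions; test concentration not given here.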 To be noted: higher = more signal.
A short description of test [5]: calcein-AM signal in unstimulated myeloma cells – cell-based, calcein-AM fluorescence, 48 h, PK04 Diversity Set, profiling panel (AID 1166).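 Note: cells grown under basal conditions without added stimulus; test concentration not given here.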 To be noted: RPMI8226 myeloma viability, higher = more signal.
A short description of test [6]: JC-1 mitochondrial signal, unstimulated HepG2 cells – cell-based, JC-1 fluorescence, 24 h, 100 nL compound, profiling panel (AID 1167). Note: test concentration not given here. Particulars: HepG2 mitochondrial potential, higher = more signal.
Test [7] is described as follows: JC-1 mitochondrial signal, unstimulated adipocytes – cell-based, JC-1 fluorescence, 3T3-L1 adipocytes, 24 h, 100 nL compound, profiling panel (AID 1168). Note: test concentration not given here. Particulars: JC-1 mitochondrial fluorescence, higher = more signal, called active from +8 up or from −8 down.
A short description of test [8]: JC-1 mitochondrial signal, unstimulated myeloma cells – cell-based, JC-1 fluorescence, RPMI8226, 24 h, 100 nL compound, profiling panel (AID 1169). Note: test concentration not given here. To be noted: JC-1 mitochondrial potential fluorescence, higher = more signal.
Test [9] can be described thus: JC-1 mitochondrial signal, unstimulated MM1S myeloma – cell-based, JC-1 fluorescence, 24 h, 100 nL compound, profiling panel (AID 1170). Note: test concentration not given here. To be noted: MM1S mitochondrial potential, higher = more signal.
Test [10] in a line: resazurin metabolic signal in A549 cells – cell-based, resazurin fluorescence, 24 h, PK04 Diversity Set, profiling panel (AID 1171). Note: test concentration not given here. Particulars: A549 viability, higher = more signal, called active from +8 up or from −8 down.
A short description of test [11]: resazurin metabolic signal in HepG2 cells – cell-based, resazurin fluorescence, 24 h, PK04 Diversity Set, profiling panel (AID 1172). Note: test concentration not given here. Particulars: HepG2 viability, higher = more signal.
Test [12] is described as follows: budding yeast growth changes without added modifier – OD600, strain BY4716, 24 h, basal condition, primary screen (AID 1173). Particulars: S. cerevisiae BY4716 growth, OD600, 24 h; higher = more signal, called active from +8 up or from −8 down.
Test [13] can be described thus: viability profiling in MM1S myeloma cells – cell-based, resazurin fluorescence, basal, 24 h, PK04 Diversity Set, profiling panel (AID 1174). Note: test concentration not given here. Particulars: higher = more signal, called active from +8 up or from −8 down.
The target of test [14] is Dihydroorotate dehydrogenase (quinone), mitochondrial (Plasmodium falciparum (isolate 3D7)) (UniProt Q08210). The experiment in a line: inhibition of P. falciparum DHODH – biochemical, C-terminal His tag, absorbance 600 nm, primary screen (AID 1175).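 Note: recombinant parasite enzyme with a five histidine tag at its C terminus; test concentration not given here.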 To be noted: PfDHODH enzyme, DCIP absorbance 600 nm; higher = more signal, called active from +8 up or from −8 down.
Test [15] can be described thus: inhibition of PAO1 biofilm formation – strain PAO1, LB-PBS medium, absorbance 600 nm, primary screen (AID 1176). Note: test concentration not given here. To be noted: P. aeruginosa PAO1 growth/biofilm, A600, 12 h; higher = more signal.
Test [16] can be described thus: growth modulation of vineyard yeast isolate – strain RM11-1a, OD600, basal, 24 h, primary screen (AID 1177).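 Note: cultures grown under basal conditions with no added stressor; test concentration not given here.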 Particulars: S. cerevisiae RM11-1a growth, OD600, 24 h; higher = more signal, called active from +8 up or from −8 down.
The nature of test [17]: growth of efflux-deficient E. coli DRC39 – strain DRC39, OD650, 24 h, E. coli filamentation inducers, primary screen (AID 1178).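 Note: growth measured as culture turbidity by optical density at 650 nm; test concentration not given here.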 To be noted: E. coli DRC39 acrAB, higher = more signal, called active from +8 up or from −8 down.
Test [18] can be described thus: growth of efflux-deficient E. coli DRC39 – strain DRC39, OD650, 48 h, E. coli filamentation inducers, primary screen (AID 1179).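 Note: screen aims at cell division blockers that make cells filament.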 Particulars: E. coli DRC39 delta-acrAB growth, higher = more signal, called active from +8 up or from −8 down.
A short description of test [19]: viability profiling in RPMI8226 myeloma cells – cell-based, resazurin fluorescence, basal, 24 h, PK04 Diversity Set, profiling panel (AID 1180).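 Note: RPMI8826 multiple myeloma cell line at 5000 cells per well; test concentration not given here.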 To be noted: higher = more signal.
In test [20] the target is E3 ubiquitin-protein ligase XIAP (Homo sapiens) (UniProt P98170). Briefly: small molecules binding XIAP protein – biophysical, small-molecule microarray, fluorescence 635 nm, primary screen (AID 1181).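 Note: score merges 667 nm emission and signal to noise over triplicate slides.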 To be noted: higher = more signal.
Sequence of E3 ubiquitin-protein ligase XIAP (Homo sapiens) (P98170 whole entry, looked up): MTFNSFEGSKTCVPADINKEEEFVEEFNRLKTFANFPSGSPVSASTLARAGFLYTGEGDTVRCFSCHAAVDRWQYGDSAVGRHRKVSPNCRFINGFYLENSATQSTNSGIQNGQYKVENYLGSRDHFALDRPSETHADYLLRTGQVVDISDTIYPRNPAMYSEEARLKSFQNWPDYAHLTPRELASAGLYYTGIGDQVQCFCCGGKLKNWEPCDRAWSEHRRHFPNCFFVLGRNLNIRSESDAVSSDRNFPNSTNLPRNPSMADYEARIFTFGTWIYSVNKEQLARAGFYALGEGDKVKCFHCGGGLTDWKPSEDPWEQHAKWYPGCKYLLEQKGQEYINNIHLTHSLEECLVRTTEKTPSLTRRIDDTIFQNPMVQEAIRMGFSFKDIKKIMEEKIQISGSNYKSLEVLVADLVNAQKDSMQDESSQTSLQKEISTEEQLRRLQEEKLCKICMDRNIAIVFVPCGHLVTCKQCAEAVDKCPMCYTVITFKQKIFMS

Sequence of Dihydroorotate dehydrogenase (quinone), mitochondrial (Plasmodium falciparum (isolate 3D7)) (Q08210 whole entry, looked up): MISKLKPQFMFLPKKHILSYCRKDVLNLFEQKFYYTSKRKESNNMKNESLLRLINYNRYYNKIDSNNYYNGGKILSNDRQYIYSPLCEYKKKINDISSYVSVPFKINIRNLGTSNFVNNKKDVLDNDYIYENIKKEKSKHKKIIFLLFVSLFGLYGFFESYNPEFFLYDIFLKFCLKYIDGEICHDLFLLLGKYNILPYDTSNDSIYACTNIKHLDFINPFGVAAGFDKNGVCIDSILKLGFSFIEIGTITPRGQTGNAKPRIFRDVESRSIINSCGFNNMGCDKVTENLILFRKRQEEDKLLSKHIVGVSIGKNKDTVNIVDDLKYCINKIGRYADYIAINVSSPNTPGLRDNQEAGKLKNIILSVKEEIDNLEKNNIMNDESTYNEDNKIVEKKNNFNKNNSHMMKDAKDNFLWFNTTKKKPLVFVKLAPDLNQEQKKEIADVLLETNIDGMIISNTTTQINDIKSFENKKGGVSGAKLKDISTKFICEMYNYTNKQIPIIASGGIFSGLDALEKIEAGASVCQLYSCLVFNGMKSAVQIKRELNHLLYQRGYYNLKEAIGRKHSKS

In the case of `C=CCNC(=O)[C@H]1[C@@H]2C(=O)O[C@@H](c3ccccc3)[C@@H](c3ccccc3)N2[C@@H](c2ccc(O)cc2)[C@]12C(=O)Nc1ccc(C#CC3(O)CCCCCC3)cc12`, the z-score in [1] is -0.0001; in [2], 0.0111; in [3] it was -1.37; in test [4], -1.65; in test [5], -4.08; in [6], -2.86. The z-score is -1.62 (inactive) in test [7]; -1.25 in test [8]; -0.291 in test [9]; 0.421 (inactive) in test [10]; 0.435 in test [11]; -0.989 (inactive) in test [12]. Besides, the z-score in test [13] was -0.514 (inactive); in test [15], 1.45 (inactive); in test [16], -0.596 (inactive); in test [17] it was 0.186 (inactive); in test [18], -0.11 (inactive); in test [19], -0.458. Also, the values for the composite z-score in test [14] and in test [20] were 0.19 (inactive) and -0.0622, respectively.

For `COC1OC[C@]2(C)[C@H]3C4=C(CN2C(=O)OC(C)(C)C)[C@H](C)C(CO)C(CO)C4CC[C@@H]13` (stereo not given in full), the z-score was 0.657 in [1]; 0.281 in [2]; 1.3 in test [3]; 0.728 in test [4]; -0.944 in [5]; 2.82 in test [6]. For the same compound, the z-score in test [7] was 0.0682 (inactive); in test [8], 0.287; in test [9], -1.08; in test [10], -0.634 (inactive); in test [11], -1.1; in test [12] it was 1.14 (inactive). Besides, the z-score in test [13] is -1.25 (inactive); in test [15], 0.523 (inactive); in test [16], 1.06 (inactive); in [17], -0.34 (inactive); in test [18], 0.154 (inactive); in [19], -0.975. The composite z-score was -0.0528 (inactive) in test [14] and 0.243 in test [20].

Regarding `O=C1N(Cc2ccccc2)Cc2ccccc2[C@@H]2OC(c3ccc(OCCCO)cc3)=N[C@]12CCS(=O)(=O)c1ccccc1`, the z-score in test [1] was 0.589; in test [2], -1.46; in [3], 0.151; in test [4], -1.25; in test [5], -1.08; in [6] it was -0.565. In addition, the z-score in [7] was 0.676 (inactive); in test [8] it was -1.14; in [9], -0.156; in [10] it was 0.403 (inactive); in test [11], -0.121; in [12], 0.691 (inactive). Moreover, the z-score in test [13] was -0.772 (inactive); in test [15] it was 1.91 (inactive); in test [16] it was 2.33 (inactive); in [17], 0.153 (inactive); in test [18] it was -0.286 (inactive); in test [19], -0.849. Besides, the composite z-score is 0.094 (inactive) in [14] and -0.144 in test [20].

Regarding `O=C(CS)NCCCCCCNC(=O)[C@H]1C[C@H]2C(=O)N[C@@H](Cc3ccccc3)C(=O)N2[C@H]1c1ccc(O)cc1`, the z-score in test [1] was 0.215; in [2] it was 0.0724; in test [3], -0.521; in test [4] it was -1.51; in [5], 0.388; in test [6], -1.57. Also, the z-score in [7] was -1.09 (inactive); in [8], -0.254; in [9], 0.046; in test [10] it was 1.26 (inactive); in test [11], 0.504; in [12], 0.588 (inactive). Moreover, the z-score in [13] is -0.619 (inactive); in test [15], 0.836 (inactive); in test [16], 0.252 (inactive); in [17], 0.0577 (inactive); in test [18], -0.983 (inactive); in [19], 0.158. Further, the composite z-score is -0.0269 (inactive) in test [14] and -0.166 in test [20].

Take `COCCOC(=O)N1C(=O)[C@@]2(c3cc(C#CCCO)ccc31)[C@H](c1ccccc1OCCO)N1[C@H](c3ccccc3)[C@H](c3ccccc3)OC(=O)[C@H]1[C@@H]2C(=O)Nc1nc2ccccc2s1`: the z-score in test [1] was 0.148; in test [2], -0.676; in test [3], 0.169; in [4], -1.11; in test [5] it was -0.813; in test [6] it was -3.28. In addition, the z-score in test [7] was -0.192 (inactive); in [8], -0.417; in test [9], -0.998; in test [10] it was 0.854 (inactive); in test [11], 1.03; in test [12], 1.13 (inactive). Further, the z-score in test [13] was -0.125 (inactive); in test [15] it was 2.51 (inactive); in test [16], 1.79 (inactive); in [17], -0.233 (inactive); in test [18], -0.324 (inactive); in test [19], -0.411. Also, the composite z-score was -0.26 (inactive) in test [14] and -0.115 in [20].
